Screens (PubChem)
Shiga toxin inh – Shiga toxin inhibition | AID 2315 | Vero cells, Shiga toxin protein synthesis inhibition reporter | inhibition, % at 38.7 µM | 290,000 compounds, 9.2% hits; in the data active = inhibition mostly above about 28%, no sharp cut-off; inactive = mostly below about 43%; note: 0% is about no effect
HCMV antiviral – human cytomegalovirus inhibition. activity change, negative = inhibition, % at 57.5 µM. HFF cells, HCMV-luciferase reporter, 72 h; stronger effect = lower value. 410,000 compounds, 4.5% hits; in the data active = activity change below about -60%; inconclusive = no clear call, values can overlap the other calls; inactive = above about -39%; note: % is set by controls: 0 for no effect and ±100 for the full control effect
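Steps: HFFs plated, 16 h 37C; compounds added; HCMV-luciferase added to MOI 1 PFU/cell; 72 h 37C; OneGlo reagent, 5 min room temperature; luminescence read, normalized to controls.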
Cycloheximide cs – counter-screen for Shiga toxin inhibitors: cycloheximide protein synthesis inhibition | cell reporter, cycloheximide protein synthesis inhibition counterscreen | max response, % | 300,000 compounds, 12% hits; in the data active = max response mostly above about 13%, no sharp cut-off; inactive = mostly below about 14%; note: read at 38.3 µM for the half of the compounds with a filed dose; 0% is about no effect
Pf growth 48h – P. falciparum growth inhibition at 48 hours (one generation); 310,000 compounds, 5.9% hits; AID 504832; Potency, µM (titrated, usually from 28.7 µM), inactives show top-dose activity change, negative = inhibition, most hits filed as inhibitors; P. falciparum luciferase growth in erythrocytes, 48 h; note: potency is the fitted concentration of half-maximal effect; % is set by controls: 0 for no effect and ±100 for the full control effect
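Growth was read as firefly luciferase luminescence after a 48 h, 37 C, 5% CO2 exposure of compounds to reporter-bearing P. falciparum cultures (0.1% parasitemia, 2% hematocrit final) in Albumax-supplemented RPMI 1640.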
Pf growth 96h – P. falciparum growth inhibition at 96 hours; Potency, µM (titrated, usually from 28.7 µM), inactives show top-dose activity change, negative = inhibition, actives largely listed as inhibitors; P. falciparum luciferase reporter growth, 96 h; 320,000 compounds, 6.9% hits; note: potency is the fitted concentration of half-maximal effect; % is set by controls: 0 for no effect and ±100 for the full control effect
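Parasite growth measured via integrated firefly luciferase reporter in P. falciparum. Infected erythrocytes at 2% hematocrit, 0.05% parasitemia final were treated 96 hours at 37 C under 5% CO2, and luminescence was read.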
Numbers without * were called inactive; [ ] = dose if it differs, or a comment. This is a sample that favours compounds with a hit; in the whole collection about 20% have one here. Unless noted, calls come from the whole dose curve; as a rule, active = well fitted inhibition curve with a large enough effect; inconclusive = small, poorly fitted or top-dose-only effect, or another doubt; inactive = no such curve, though single readings can be large or run the other way.

Screening COC(=O)C1CCCCN1C(=O)c1ccc2oc(Cc3ccccc3)nc2c1 (centres undefined) returned Shiga toxin inh 82.7*, HCMV antiviral 22.7, Cycloheximide cs 66.9*, Pf growth 48h -3.2% and Pf growth 96h 8.4%.
`COc1cc(CNc2ncnc3c2ncn3[C@H]2CN(Cc3ccc(F)cc3)C[C@@H](CO)O2)cc(OC)c1OC` gave HCMV antiviral 15.9.
For C[C@H](NC(=O)[C@@H]1CCCN1C(=O)[C@@H]1CCCN1C(=O)c1cccs1)c1ccccc1 the results were HCMV antiviral -6.7.
For CCN1CC=C2C(C#N)=C(N)C(C#N)(C#N)C(c3cc(Cl)ccc3Cl)C2C1 (centres undefined) the results were Shiga toxin inh -8.5, HCMV antiviral 15.6, Cycloheximide cs -5.6, Pf growth 48h 8.28µM* and Pf growth 96h 0.0%.
`Cc1cccnc1NC(=O)c1ccc(S(=O)(=O)N2CC(C)OC(C)C2)cc1` (centres undefined) gave Shiga toxin inh -13.2, HCMV antiviral -17.6, Cycloheximide cs -0.9, Pf growth 48h -21.4% and Pf growth 96h inconclusive.
For Cc1ccsc1/C=N\Nc1cn[nH]c(=O)c1Cl the results were Shiga toxin inh 46.5, HCMV antiviral 60.2, Cycloheximide cs 31.1*, Pf growth 48h 46.7% and Pf growth 96h 28.3%.
Screening Fc1ccc(-c2nnc(N3CCOCC3)c3ccccc23)cc1F returned Shiga toxin inh 8.1, HCMV antiviral -32.1, Cycloheximide cs -3.5, Pf growth 48h inconclusive and Pf growth 96h inconclusive.
`CC(C)(C)NC(=O)C(=O)NNC(=O)c1cccc(Br)c1` gave Shiga toxin inh 47.3*, HCMV antiviral -30.0, Cycloheximide cs 17.3*, Pf growth 48h 63.5% and Pf growth 96h 2.08µM*.
`COCCCNC(=O)c1cn(-c2cccc(OC)c2)c(=O)c2ccccc12` gave Shiga toxin inh 24.5, HCMV antiviral -23.4, Cycloheximide cs 8.4, Pf growth 48h 6.8% and Pf growth 96h 31.3%.
Screening COc1ccc(/C=N/Nc2cc(C)nc3ccccc23)cc1 returned Shiga toxin inh 0.6, HCMV antiviral -103.7*, Cycloheximide cs 11.0, Pf growth 48h 0.738µM* and Pf growth 96h 16.7%.
`O=C(CC1N=C2c3ccccc3N=C(SCC(=O)Nc3ccccc3F)N2C1=O)NCc1cccs1` (centres undefined) gave HCMV antiviral 18.4.
Screening COc1cccc(/C=N/n2c(N)c(S(=O)(=O)c3cccs3)c3nc4ccccc4nc32)c1 returned Shiga toxin inh -9.0, HCMV antiviral -61.6*, Cycloheximide cs 9.7, Pf growth 48h inconclusive and Pf growth 96h inconclusive.
O=C(NCCc1ccc(Cl)cc1)Nc1cccc(Cl)c1 was read as Shiga toxin inh 37.1*, HCMV antiviral -10.9, Cycloheximide cs 13.4, Pf growth 48h inconclusive and Pf growth 96h 92.6%.
`COc1ccccc1N1CCN(c2nc(-c3ccccc3)cc(C(F)(F)F)n2)CC1` gave Shiga toxin inh -15.4, HCMV antiviral -21.4, Cycloheximide cs -1.7, Pf growth 48h 6.3% and Pf growth 96h inconclusive.
CC1CCC(NC(=O)CCC(=O)N2CC(C)Oc3ccccc32)CC1 (centres undefined) was read as Shiga toxin inh 20.5, HCMV antiviral -1.5, Cycloheximide cs 14.9*, Pf growth 48h 74.5% and Pf growth 96h inconclusive.
Screening COc1ccc(NC(NC(=O)c2ccc(OC)cc2)C(Cl)(Cl)Cl)cc1 (centres undefined) returned Shiga toxin inh -18.8, HCMV antiviral -27.2, Cycloheximide cs 1.5, Pf growth 48h inconclusive and Pf growth 96h 4.15µM*.
`O=[N+]([O-])c1ccc2c(c1)/C(=N\O)c1ccccc1-2` gave Shiga toxin inh 38.8, HCMV antiviral -84.7*, Cycloheximide cs 6.4, Pf growth 48h 4.8% and Pf growth 96h 29.5%.
`CC(C)(C)c1[nH]nc2c1C(Cc1ccccc1)C(C#N)=C(N)O2` (centres undefined) gave Shiga toxin inh 11.8, HCMV antiviral -33.9, Cycloheximide cs 1.3, Pf growth 48h 10.4µM* and Pf growth 96h -21.5%.
`Cc1ccc(S(=O)(=O)Oc2ccc(/C=N/NC(=O)c3nn(C)cc3Cl)cc2)cc1` gave Shiga toxin inh 20.5, HCMV antiviral inconclusive, Cycloheximide cs 9.5, Pf growth 48h inconclusive and Pf growth 96h inconclusive.
Screening Cc1ccccc1NC(=O)Cn1c(=O)n(Cc2ccccc2)c(=O)c2sc3ccccc3c21 returned HCMV antiviral 0.3.
CCOc1cc(CNS(=O)(=O)c2ccc3c(c2)C(C)(C)C(=O)N3)cc(OCC)c1OCC was read as HCMV antiviral 0.0.
COc1ccc(/C=C/c2cccc[n+]2C)c(O)c1 was read as Shiga toxin inh -8.6, HCMV antiviral -31.9, Cycloheximide cs 5.3, Pf growth 48h inconclusive and Pf growth 96h 186.9%.
For CCc1ccc(C(=O)CSc2nc3cc(S(=O)(=O)N4CCOCC4)ccc3n2CC)cc1 the results were Shiga toxin inh 21.1, HCMV antiviral 0.7, Cycloheximide cs 12.8, Pf growth 48h inconclusive and Pf growth 96h 10.4µM*.
For CCCc1nc2c(=O)n(C)c(=O)nc-2n(C)n1 the results were Shiga toxin inh -11.6, HCMV antiviral -98.5*, Cycloheximide cs -14.3, Pf growth 48h 5.22µM* and Pf growth 96h -1.2%.
For C=CCSc1nc2c(C(=O)OCC)nnn2c2ccccc12 the results were Shiga toxin inh -11.5, HCMV antiviral -31.0, Cycloheximide cs -4.9, Pf growth 48h 9.4% and Pf growth 96h -24.8%.
COc1ccc(C23CC4CC(CC(C4)C2)C3)cc1C(=O)NCCN(C)C was read as Shiga toxin inh -4.2, HCMV antiviral -70.0*, Cycloheximide cs 1.4, Pf growth 48h inconclusive and Pf growth 96h 11.7µM*.
`Cc1cccc(C)c1N=CN1c2ccccc2-n2cccc2C1c1ccc([N+](=O)[O-])cc1` (centres undefined) gave HCMV antiviral -6.2.
Cc1ccc(S(=O)(=O)N2CCN(CC(=O)NCC3(N4CCOCC4)CCCCC3)CC2)cc1 was read as HCMV antiviral -28.9, Pf growth 48h -26.1% and Pf growth 96h -9.3%.
`COc1cc2oc(=O)c(CC(=O)NCCc3ccccc3)c(C)c2cc1Cl` gave HCMV antiviral -6.2.
For Nc1nc(Nc2ccccc2F)nc(NCc2ccco2)c1[N+](=O)[O-] the results were Shiga toxin inh 49.4*, HCMV antiviral 73.5, Cycloheximide cs 39.0*, Pf growth 48h -19.2% and Pf growth 96h inconclusive.
CC(C)Cn1c(-c2ccco2)csc1=Nc1cccnc1 was read as Shiga toxin inh 26.5, HCMV antiviral -29.7, Cycloheximide cs -3.2, Pf growth 48h 14.7µM* and Pf growth 96h inconclusive.
